From PubChem BioAssay
Unmarked numbers belong to inactive results. Entries that show only a call come without a potency. For some assays here: Potency and affinity values are given separately. The source made the active and inactive calls. Unless noted, how the calls were made is not given here.

What was measured:
[1] = antimalarial activity against Dd2 strain (AID 2302;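 active means growth inhibition above 50% at the single 2 µM test dose, taken to imply half-maximal potency below 2 µM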); details: P. falciparum Dd2 in RBCs, LDH growth readout, 72 h; at 2 µM; hits give high values
[2] = human hepatoma cell viability loss – ATP luminescence, cytotoxicity control for P. falciparum antimalarial project, primary screen (AID 2303;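 active means inhibition above 50%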); details: HepG2 viability, 24-48 h, at 10 µM, hits give high values
[3] = target: L-lactate dehydrogenase (Plasmodium falciparum (isolate CDC / Honduras)) (UniProt Q27743); assay: PfLDH activity inhibition – cell lysate, 3D7 strain, counter-screen for P. falciparum growth inhibition project (AID 2304); details: P. falciparum 3D7 crude extract, LDH APAD/NBT absorbance; at 2 µM; hits give high values
[4] = inhibition of 3D7 malaria parasite growth – strain 3D7 (AID 2306); details: P. falciparum 3D7 erythrocytic growth, LDH absorbance, 72 h; at 2 µM; hits give high values
[5] = target: Calcium-dependent protein kinase 1 (Plasmodium falciparum (isolate 3D7)) (UniProt P62344); assay: PfCDPK1 kinase inhibitors, biochemical, TCAMS library (AID 1159585; cut-off not given, nearly all actives have IC50 up to about 0.98 µM;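 further: inhibitors leave more ATP so luminescence rises with inhibition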); details: recombinant PfCDPK1, Kinase-Glo ATP depletion luminescence
[6] = target: Plasmodium falciparum protein kinase 6 (PK6, PF3D7_1337100) (UniProt Q8IDW1); assay: PfPK6 kinase inhibitors, biochemical, TCAMS library (AID 1159586); details: recombinant PfPK6, Kinase-Glo ATP depletion luminescence
[7] = target: Protein kinase 7 (PK7), Plasmodium falciparum 3D7 (PF3D7_0213400) (UniProt Q7YTF7); assay: inhibition of Plasmodium PK7 catalytic activity – biochemical, TCAMS antimalarial set, Kinase-Glo luminescence (AID 1159587); details: recombinant PfPK7, Kinase-Glo ATP depletion luminescence
[8] = target: Calcium-dependent protein kinase 4 (Plasmodium falciparum (isolate 3D7)) (UniProt Q8IBS5); assay: PfCDPK4 kinase inhibitors, biochemical, TCAMS library (AID 1159588; cut-off not given, nearly all actives have IC50 up to about 0.91 µM); details: recombinant PfCDPK4, Kinase-Glo ATP depletion luminescence
Chain of Calcium-dependent protein kinase 4 (Plasmodium falciparum (isolate 3D7)) (Q8IBS5 whole entry, looked up): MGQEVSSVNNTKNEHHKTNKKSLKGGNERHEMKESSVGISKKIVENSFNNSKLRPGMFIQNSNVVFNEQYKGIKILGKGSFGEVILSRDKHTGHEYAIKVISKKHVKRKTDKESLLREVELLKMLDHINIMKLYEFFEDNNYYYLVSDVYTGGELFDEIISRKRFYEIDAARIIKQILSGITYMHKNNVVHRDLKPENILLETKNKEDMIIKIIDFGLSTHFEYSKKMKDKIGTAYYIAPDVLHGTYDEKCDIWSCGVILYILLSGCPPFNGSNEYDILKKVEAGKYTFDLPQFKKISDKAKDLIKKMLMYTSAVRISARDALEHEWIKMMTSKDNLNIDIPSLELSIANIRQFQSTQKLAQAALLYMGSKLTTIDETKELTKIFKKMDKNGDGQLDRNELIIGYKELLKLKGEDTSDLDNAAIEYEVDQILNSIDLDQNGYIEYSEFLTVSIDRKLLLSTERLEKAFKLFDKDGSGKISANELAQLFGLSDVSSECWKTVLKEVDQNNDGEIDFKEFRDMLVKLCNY

Chain of L-lactate dehydrogenase (Plasmodium falciparum (isolate CDC / Honduras)) (Q27743 whole entry, looked up): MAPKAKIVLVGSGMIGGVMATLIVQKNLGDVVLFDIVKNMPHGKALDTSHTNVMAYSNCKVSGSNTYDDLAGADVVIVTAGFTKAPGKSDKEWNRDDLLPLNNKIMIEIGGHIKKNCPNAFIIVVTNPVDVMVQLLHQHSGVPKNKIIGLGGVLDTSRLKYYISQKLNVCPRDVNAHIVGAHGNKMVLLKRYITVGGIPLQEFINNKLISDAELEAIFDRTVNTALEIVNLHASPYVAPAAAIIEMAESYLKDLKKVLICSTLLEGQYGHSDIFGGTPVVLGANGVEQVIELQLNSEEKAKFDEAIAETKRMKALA
Chain of Calcium-dependent protein kinase 1 (Plasmodium falciparum (isolate 3D7)) (P62344 whole entry, looked up): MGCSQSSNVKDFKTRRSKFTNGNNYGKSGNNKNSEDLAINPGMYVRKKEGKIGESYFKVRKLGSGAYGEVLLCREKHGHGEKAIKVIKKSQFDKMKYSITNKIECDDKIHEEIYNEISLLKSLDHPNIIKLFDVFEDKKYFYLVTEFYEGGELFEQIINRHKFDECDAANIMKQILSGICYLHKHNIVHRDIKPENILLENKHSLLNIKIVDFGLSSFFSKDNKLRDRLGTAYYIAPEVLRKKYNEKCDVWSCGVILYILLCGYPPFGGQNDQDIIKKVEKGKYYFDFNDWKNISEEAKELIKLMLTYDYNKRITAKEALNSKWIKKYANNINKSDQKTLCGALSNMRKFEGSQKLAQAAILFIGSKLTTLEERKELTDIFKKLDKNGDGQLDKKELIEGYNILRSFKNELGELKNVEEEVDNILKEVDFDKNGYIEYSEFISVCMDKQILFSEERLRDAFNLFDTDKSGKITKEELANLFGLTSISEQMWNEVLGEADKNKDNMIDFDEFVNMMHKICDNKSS
Chain of Plasmodium falciparum protein kinase 6 (PK6, PF3D7_1337100) (Q8IDW1 1-305): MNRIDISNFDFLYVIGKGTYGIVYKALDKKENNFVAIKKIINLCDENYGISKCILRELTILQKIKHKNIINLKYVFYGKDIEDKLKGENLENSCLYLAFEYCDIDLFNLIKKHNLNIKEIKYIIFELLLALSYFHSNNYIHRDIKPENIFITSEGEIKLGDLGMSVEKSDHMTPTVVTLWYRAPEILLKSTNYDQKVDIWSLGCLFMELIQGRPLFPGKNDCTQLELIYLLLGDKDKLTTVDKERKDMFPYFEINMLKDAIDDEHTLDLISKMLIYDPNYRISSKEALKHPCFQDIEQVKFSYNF
Chain of Protein kinase 7 (PK7), Plasmodium falciparum 3D7 (PF3D7_0213400) (Q7YTF7 1-343): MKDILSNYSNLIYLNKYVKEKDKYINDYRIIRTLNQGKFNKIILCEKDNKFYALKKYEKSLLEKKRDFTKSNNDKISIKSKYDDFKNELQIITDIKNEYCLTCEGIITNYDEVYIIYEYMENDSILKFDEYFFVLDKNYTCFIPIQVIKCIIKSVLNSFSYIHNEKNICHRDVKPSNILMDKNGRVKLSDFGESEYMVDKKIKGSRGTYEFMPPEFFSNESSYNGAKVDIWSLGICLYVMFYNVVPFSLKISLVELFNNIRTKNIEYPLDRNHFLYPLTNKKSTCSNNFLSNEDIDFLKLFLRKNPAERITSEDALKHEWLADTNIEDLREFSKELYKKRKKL

Compound | growth inhibition [1] | inhibition [2] | inhibition [3] [%] | growth inhibition [4] | outcome [5] | outcome [6] | outcome [7] | outcome [8]
NC1=NC2(CCCCC2)N(OCCCCCCC2CCCCC2)C(N)=N1 | 49% | 77% (active) | -4 | 97% (active) | inactive | inactive | inactive | inactive
CC(C)NCc1ccc(-c2ccc(NC(=O)c3cccc(Cl)c3)cc2)cc1 | 14% | 36% | -2 | 100% (active) | inactive | inactive | inactive | inactive
Clc1ccc(OCc2ccccc2)c(Cc2ccc(-c3nc4ccncc4[nH]3)o2)c1 | 6% | 2% | -2 | 99% (active) | inactive | inactive | inactive | inactive
Brc1cc(Br)c2c(c1)C(NCCCNc1nc3ncccc3[nH]1)CCN2 (stereo not given) | 83% (active) | 5% | 1 | 99% (active) | inactive | inactive | inactive | inactive
COc1cccc(OC)c1C(=O)N1CCC2(CC1)C(=O)N(CC(=O)NC1CCCCC1)CN2c1ccccc1 | 91% (active) | 16% | 5 | 92% (active) | inactive | inactive | inactive | inactive
COc1cc(NC(=O)/C=C/c2ccccc2OC(F)(F)F)cc(OCCN2CCCCC2)c1 | 6% | 25% | 0 | 96% (active) | inactive | inactive | inactive | inactive
O=C(OCc1ccccn1)c1nc2ccccc2[nH]1 | 97% (active) | 63% (active) | -2 | 92% (active) | inactive | inactive | inactive | inactive
N#Cc1ccc(N(CCOc2ccc(Cl)c(F)c2)Cc2ccccc2C(F)(F)F)cc1C(F)(F)F | 43% | 17% | -2 | 101% (active) | inactive | inactive | inactive | inactive
CC1(C)N=C(N)N=C(N)N1CCc1ccccc1 | -1% | 50% (active) | -4 | 93% (active) | inactive | inactive | inactive | inactive
CSc1c(CNCCCNc2cc(=O)c3ccccc3[nH]2)[nH]c2ccccc12 | 21% | 0% | 2 | 87% (active) | inactive | inactive | inactive | inactive
Cc1cc(C)c(C)c(OCCCON2C(N)=NC(N)=NC2(C)C)c1C | 95% (active) | 64% (active) | -4 | 94% (active) | inactive | inactive | inactive | inactive
CCCCCCOc1ccc(C(=O)NCCCC2CCN(CCCCCNC(=O)C=Cc3ccc(Cl)c(Cl)c3)CC2)cc1 | 25% | 22% | -2 | 94% (active) | inactive | inactive | inactive | inactive
CCOC(=O)c1ccc(NC(=O)Nc2ccc(-c3ccc(-c4nc5c(C)cccc5[nH]4)s3)cc2)cc1 | 100% (active) | 60% (active) | -4 | 101% (active) | inactive | inactive | inactive | inactive
Cc1ccc(CN(Cc2ccc(C(=O)N(C)C)cc2)Cc2ccc3c(c2)OCCO3)cc1C | 87% (active) | 10% | 0 | 91% (active) | inactive | inactive | inactive | inactive
CCNc1cc(C(=O)N[C@@H](Cc2ccccc2)[C@H](O)CNCc2cccc(-c3cncnc3)c2)cc(N2CCCC2=O)c1 | 96% (active) | 5% | 2 | 97% (active) | inactive | inactive | inactive | inactive
COc1cc2nc(N3CCC(CNC(=O)c4cccc5cccnc45)CC3)nc(N)c2cc1OC | 33% | 34% | -2 | 99% (active) | inactive | inactive | inactive | inactive
NC(=O)C1CCN(Cc2ccc(-c3ccc(-c4nc5ccc(F)cc5[nH]4)cc3)cc2)CC1 | 100% (active) | 12% | 7 | 101% (active) | inactive | inactive | inactive | inactive
N#Cc1cccc(NC(=O)Nc2ccc(-c3csc(-c4nc5ccccc5[nH]4)c3)cc2)c1 | 97% (active) | 63% (active) | -3 | 103% (active) | inactive | inactive | inactive | inactive
CC(C)n1cc2c(ccc3nc(N)nc(N)c32)n1 | -2% | 65% (active) | 1 | 92% (active) | inactive | inactive | inactive | inactive
CCCc1cc(=O)[nH]c(-n2nc(C)cc2NC(=O)C(CC)c2ccccc2)n1 (stereo not given) | 63% (active) | 41% | -2 | 94% (active) | inactive | inactive | inactive | inactive

Compound | growth inhibition [1] | inhibition [2] | inhibition [3] [%] | growth inhibition [4] | outcome [5] | outcome [6] | outcome [7] | outcome [8]
NCc1ccc(-c2ccc3c(N)nccc3c2)cc1 | 92% (active) | 28% | 0 | 100% (active) | inactive | inactive | inactive | inactive
Cc1ccc(NC(=O)c2cccc(N3CCN(c4ccncc4)CC3)c2)cc1F | 72% (active) | 43% | -1 | 101% (active) | inactive | inactive | inactive | inactive
COc1cc(NC(=O)N2CCOC(CCN3CCC(c4ccccc4)CC3)(c3ccc(Cl)c(Cl)c3)C2)cc(OC)c1 (stereo not given) | 73% (active) | 12% | 0 | 93% (active) | inactive | inactive | inactive | inactive
CCN(CC)CCN(Cc1ccc(-c2ccc(C(F)(F)F)cc2)cc1)C(=O)Cn1c(CCc2ccc(F)c(F)c2)cc(=O)c2ccccc21 | 26% | 23% | -1 | 95% (active) | inactive | inactive | inactive | inactive
CCN1CCN(c2ccc(NC(=O)c3cc4c(C)nn(-c5ccccc5)c4s3)cc2C)CC1 | 81% (active) | 32% | 5 | 101% (active) | inactive | inactive | inactive | inactive
CC(C)c1ccc(NC(=O)c2ccc(C(=O)NC3CCN(Cc4ccsc4)C3)cc2)cc1 (stereo not given) | 28% | 17% | -2 | 82% (active) | inactive | inactive | inactive | inactive
COc1cccc2c(Nc3ccccc3C)nc(Nc3ccccc3C)nc12 | 36% | 9% | 4 | 95% (active) | inactive | inactive | inactive | inactive
Cc1ccc2c(c1)nc(N)n2C[C@H](O)c1ccccc1 | 74% (active) | -3% | 7 | 100% (active) | inactive | inactive | inactive | inactive
CN1CCN(CCCNCc2ccccc2-c2cccc(CNCc3ccc4c(c3)OCO4)c2)CC1 | 7% | 34% | -1 | 102% (active) | inactive | inactive | inactive | inactive
COc1cccc(CNC(=O)[C@@H]2CN(C(=O)c3ccccc3)CCN2)c1 | -1% | 4% | -2 | 92% (active) | inactive | inactive | inactive | inactive
Nc1cccc(CNCc2cccc(-c3ccc(-c4nc5ccccc5[nH]4)cc3)c2)c1 | 92% (active) | -1% | -2 | 101% (active) | inactive | inactive | inactive | inactive
CCN(CCCN1CCCCC1)c1nc(C)cc(Nc2ccc(Cl)cc2)n1 | 92% (active) | 30% | 3 | 98% (active) | inactive | inactive | inactive | inactive
O=C(c1ccc(O)c(-c2cc(Cl)cc(Cl)c2)c1)N1CCCC1 | 57% (active) | 3% | -6 | 90% (active) | inactive | inactive | inactive | inactive
CCCNCc1ccc(-c2ccc(CN(CCOC)C(=O)Cc3cccnc3)cc2)nc1 | 13% | 10% | -1 | 92% (active) | inactive | inactive | inactive | inactive
CCCC(CNCc1cccc(SC(F)(F)F)c1)CNc1cc(=O)c2ccccc2[nH]1 (stereo not given) | 87% (active) | 5% | 5 | 101% (active) | inactive | inactive | inactive | inactive
CN(CCN(C)C(=O)NCc1ccccc1)C(=O)NCc1ccccc1 | 0% | 2% | 1 | 101% (active) | inactive | inactive | inactive | inactive
CC(=O)c1ccccc1C(=O)N1CCOc2ccc(C(O)C(c3ccccc3)c3ccccc3)cc2C1 (stereo not given) | 98% (active) | 10% | 3 | 96% (active) | inactive | inactive | inactive | inactive
Fc1ccc2nc(-c3ccc(-c4ccc(CN5CCCCC5)cc4)cc3)[nH]c2c1 | 100% (active) | 31% | -3 | 98% (active) | inactive | inactive | inactive | inactive
NCCCNc1nccc(N2CCc3ncnc(Nc4ccc(OCc5cccc(F)c5)c(Cl)c4)c3C2)n1 | 93% (active) | 18% | 0 | 98% (active) | inactive | inactive | inactive | inactive
Cc1cc(NN=Cc2ccccc2Cl)c2ccccc2n1 | 30% | -3% | 2 | 102% (active) | inactive | inactive | inactive | inactive
